49 molecules from paper PMC4552634, “A New Set of Chemical Starting Points with Plasmodium falciparum Transmission-Blocking Potential for Antimalarial Drug Discovery” (PLoS ONE, 2015) can be followed below.

The whole screen tested about 13,000 compounds, of which about 3,200 (25%) showed an effect of 50% or more. The list shows a part of the results.

For this test, the system named is P. falciparum stage V gametocytes. Set-up: BacTiter-Glo ATP luminescence viability of purified stage V gametocytes in 384-well plates, per cent inhibition versus DMSO. The settings on record: 48 h, 5 µM; inhibitor.
With `c1ccc(-c2cc3cccc(-c4nc5ccncc5[nH]4)c3o2)cc1` [TCMDC-140516], the “% Inhibition” value was 7.065%. In the case of `Cc1[nH]c(C)c(-c2ccc(OCc3ccc(OC(F)(F)F)cc3)nc2)c(=O)c1Br` [TCMDC-135254], the “% Inhibition” value is given as 45.17%. For `O=C(NCCCCN1CCC(c2ccc3ccccc3c2O)CC1)c1ccc(-c2ccc(Cl)cc2)cc1` [TCMDC-138663] the value was 108.9%.

With `CCn1c(-c2nonc2N)nc2c(-c3cccc(NC(=O)Nc4ccccc4Cl)c3)ncc(OCCCN)c21` [TCMDC-136192], the “% Inhibition” value was 107.4%. For `O=C1COc2ccc(S(=O)(=O)N3CCC[C@@H]3CCN3CCC(c4c[nH]c5cnccc45)CC3)cc2N1` [TCMDC-141172] the value was 41.57%; for `CC[C@H]1CN2CC[C@@H]1C[C@@H]2[C@@H](O)c1cc(-c2ccc(F)cc2)nc2ccc(OC)cc12` [TCMDC-141379], 96.07%; for `O=C(Nc1ccc(-c2ccc(-c3nc4ccccc4[nH]3)cc2)cc1)Nc1ccc(Cl)c(Cl)c1` [TCMDC-133279], -60.39%.

For the molecule `CCOC(=O)c1c(CN2CCCC2)n(-c2ccccc2)c2cc(Br)c(O)cc12` [TCMDC-124122], the “% Inhibition” value came out at -23.97%. For `O=C(Cc1cnc[nH]1)Nc1ccc(-c2ccc(-c3nc4ccc(F)cc4[nH]3)cc2)cc1` [TCMDC-136781] the value was -5.638%. For `Cc1ccc(-c2nnc(Nc3ccc(CC(N)=O)cc3)c3ccccc23)cc1S(=O)(=O)NCC1CCCO1` (stereo not shown) [TCMDC-125615] the value was -4.951%; for `CC(=O)c1cccc(Nc2nc3c(C#N)c(OCc4cc(Cl)cc(Cl)c4)ccc3[nH]2)c1` [TCMDC-133766], -0.7844%. For `COc1ccc2nc(C)cc(NN=Cc3cc(C)ccc3O)c2c1` [TCMDC-124232] the value was 86.79%; for `CC[C@H]1CN2CC[C@@H]1C[C@H]2[C@H](O)c1cc(N2CCC(c3ccccc3)CC2)nc2ccc(OC)cc12` [TCMDC-141435], 91.21%; for `O=C(/C=C/c1ccc(Cl)cc1)NCCCCCN1CCCC(C(=O)Nc2cccc(Cl)c2)C1` (stereo not shown) [TCMDC-136121], 90.21%.

For the molecule `Cc1cc(N[C@@H](CC(C)C)C(=O)Nc2ccccc2)nc(NCCc2ccccc2)n1` [TCMDC-134780], the “% Inhibition” value was found to be 99.12%. For `CN1CCN(c2cc3c(cc2Cl)CCN3C(=O)Nc2ccc(NC(=O)c3ccc(C(F)(F)F)cc3)cc2)CC1` [TCMDC-139270] the value was -10.1%; for `Cc1ccc2cc(NC(=O)c3cccc(C(=O)Nc4ccc5nc(C)ccc5c4)n3)ccc2n1` [TCMDC-139460], -22.62%. `Cc1cc2c(cc1C(F)(F)F)N(C(=O)Nc1cc(OCCN(C(C)C)C(C)C)cc(C(F)(F)F)c1)CC2` [TCMDC-140341]: the “% Inhibition” value was -56.2%.

As for `CCc1nc2nc(C)cc(Nc3ccc4c(c3)OCCO4)n2n1` [TCMDC-125299], the “% Inhibition” value came out at -0.3909%.

With `Cn1c(=N)cc(-c2ccc(Br)cc2)c2c(=O)[nH]c(N)nc21` [TCMDC-137743], the “% Inhibition” value is given as 6.431%. In the case of `CC(O)C1CCCCN1C(=O)c1ccc(-c2cccc(-c3nc4cc(F)ccc4[nH]3)c2)cc1` (stereo not drawn) [TCMDC-132333], the “% Inhibition” value is given as 18.43%.

Consider `COc1nc2c(N3CCN(CCNCc4ccc5c(n4)NC(=O)CO5)CC3)ccnc2cc1F` [TCMDC-135208], for which the “% Inhibition” value was determined as -25.48%. For `O=C(Cc1ccc(NC(=O)c2ccc(O)c(-c3ccc(Cl)c(Cl)c3)c2)cc1)NCCN1CCCCC1` [TCMDC-140861] the value was -19.27%. As to `COc1cc(CNc2ccc(N3CCCC3)cc2)cc(Cl)c1OC` [TCMDC-124518], the “% Inhibition” value was 100.8%.

As for `CN1CCN(C(=O)CN2CCC3(CCC2=O)NC(=O)c2ccccc2O3)CC1` (stereo not drawn) [TCMDC-125378], the “% Inhibition” value is recorded as -32.42%. `O=C(NCC1CCC(C(=O)NCc2cccc(C(F)(F)F)c2)CC1)c1ccc(O)c(-c2ccc(Cl)c(Cl)c2)c1` (stereo not shown) [TCMDC-140886]: the “% Inhibition” value is 8.372%. Regarding `NC1CCCN(Cc2ccc(-c3ccc(-c4nc5ccccc5[nH]4)s3)cc2)C1` (stereo not drawn) [TCMDC-133849], the “% Inhibition” value is 41.97%. For `CC(CN1CCN(C)CC1)C(=O)Nc1cccc(-c2ccc(-c3nc4ccccc4[nH]3)cc2)c1` (stereo not shown) [TCMDC-137147] the value was 83.04%; for `O=C(NCCCCN1CCC(c2ccc3c(c2O)CCCC3)CC1)c1ccc(NC(=O)c2ccc(Cl)cc2)cc1` [TCMDC-138645], 88.57%. For `c1ccc2[nH]c(-c3ccc(-c4ccc(CN5CCC(N6CCCCC6)CC5)cc4)s3)nc2c1` [TCMDC-136787] the value was 26.44%; for `O=C(/C=C/c1ccc(Cl)c(Cl)c1)NCCCCCN1CCCN(C(=O)Nc2cccc(C(F)(F)F)c2)CC1` [TCMDC-135758], 79.21%. Turning to `N#Cc1ccc(N[C@@H](CC2CCCCC2)C(=O)NCc2cc(Cl)cc(Cl)c2)c2ccccc12` [TCMDC-136626], the “% Inhibition” value worked out at 13.09%. Regarding `O=S(=O)(Nc1ccc(CCN2CCCCC2CCN2CCCC2)cc1)c1ccc(-c2ccccc2)cc1` (stereo not drawn) [TCMDC-134095], the “% Inhibition” value is 70.29%.

For the molecule `O=c1ccc2ccc(F)c3c2n1CC3CN1CCC(NCc2cccc(-c3cccs3)c2)CC1` (stereo not shown) [TCMDC-134415], the “% Inhibition” value is reported as 19.28%. Take `Cc1c(Cc2ccccc2)c(=O)oc2c(C)c3c(cc12)CN(CC(C)c1ccccc1)CO3` (stereo not shown) [TCMDC-125127]: the “% Inhibition” value turned out to be 34.31%. For `O=C(/C=C/c1ccc(Cl)c(Cl)c1)NC1CCC(CN2CCC(c3nc4ccc(O)cc4[nH]3)CC2)CC1` (stereo not shown) [TCMDC-140227] the value was 3.463%. `O=C(O)C(F)(F)F.O=C1CCCN1CCCNCc1ccc(-c2ccc(-c3nc4cc(C(F)(F)F)ccc4[nH]3)s2)cc1` [TCMDC-132764]: the “% Inhibition” value was -35.61%. For `Cc1cccc2[nH]c(-c3cccc(-c4cccc(NC(=O)NCc5ccccc5)c4)c3)nc12` [TCMDC-133159] the value was 13.2%; for `O=C(NC1CCN(Cc2ccccc2)CC1)c1cc(-c2cccnc2)nc2ccc(Cl)cc12` [TCMDC-125223], -0.2191%. For `COc1cc(NC(=O)c2cc([N+](=O)[O-])ccc2NC(=O)CNC2CCCCC2C)cc(OC)c1` (stereo not shown) [TCMDC-125301] the value was -14.04%. For `O=C(Nc1ccc(Cl)c(Cl)c1)C1CCC(=O)N1[C@@H](Cc1ccccc1)C(=O)NCCc1ccc(Cl)cc1` (stereo partly shown) [TCMDC-141411] the value was 6.201%; for `Cc1cc(NC(=O)c2sc3ccccc3c2O)no1` [TCMDC-124522], -1.25%; for `COc1ccc2nc3cc(Cl)ccc3c(Nc3ccc(C(=O)O)cc3)c2c1.Cl` [TCMDC-138029], 43.24%. Turning to `O=C(O)C(F)(F)F.c1cc(-c2ccc(CNCCCN3CCOCC3)cc2)cc(-c2nc3ccccc3[nH]2)c1` [TCMDC-132548], the “% Inhibition” value amounted to 54.17%.

With `CCS(=O)(=O)N1CCN(c2nc(-c3ccccc3)nc(COC)c2Cc2ccccc2F)CC1` [TCMDC-124784], the “% Inhibition” value was -1.025%. Take `COc1cc2c(cc1NC(=O)CN1CCN(C(=O)c3ccco3)CC1)oc1ccccc12` [TCMDC-123712]: the “% Inhibition” value was determined as 37.25%. Take `COc1cc2c(cc1S(=O)(=O)c1ccc(NC(=O)c3ccc4ccccc4c3)cc1)CCN(C)CC2` [TCMDC-133792]: the “% Inhibition” value was found to be 8.081%.

For the molecule `Oc1ccccc1N1CCN(c2ccc(-c3nc4ccccc4[nH]3)cn2)CC1` [TCMDC-124820], the “% Inhibition” value is reported as -75.14%. As to `COc1ccc(C=NNc2nc(-c3ccccc3)cc(=O)[nH]2)cc1OC` [TCMDC-124217], the “% Inhibition” value stood at 8.014%.
